Measured values from PubChem BioAssay (NCI).
This is part of a sample that, as a whole, favours compounds with a hit. Of some 79,000 tested, about 15% had one in any assay. Calls of active or inactive are those of the source. Rule as the data show it: active = growth inhibition above about 70%; inactive = the rest.

Assay: NCI Yeast Anticancer Drug Screen. Data for the mec2-1 strain (AID 157)
Conditions: S. cerevisiae mec2-1 strain, hits give high values; at 50.0 µM unless noted
Outline: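 Growth inhibition is read against vehicle-treated controls after compound exposure of the mec2-1 yeast strain, which is defective in DNA damage repair or cell cycle control.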

| SMILES | growth inhibition |
| --- | --- |
| O=C1C(CN2CCCC2)CCCC1CN1CCCC1 (stereo not given) | -29.4% (inactive) |
| CC(C)(O)CCO | -40.4% (inactive) |
| CC(C)CCC[C@@H](C)C1CCC2[C@@H]3CCC4C[C@@H](CCC=C(c5cc(Cl)c(O)c(C(=O)O)c5)c5cc(Cl)c(O)c(C(=O)O)c5)CC[C@]4(C)C3CC[C@@]21C (stereo not given in full) | -21.9% (inactive) |
| CN1C(=O)C(c2c[nH]c3ccccc23)N(C)C(=O)C1c1c[nH]c2ccccc12 (stereo not given) | -10.8% (inactive) |
| Cc1c2c(c(O)c3sccc13)C(C)(C)OC2=O | -1.8% (inactive) |
| Cc1cc(C)c(S(=O)(=O)Oc2ccccc2)c(C)c1 | -7.15% (inactive) |
| O=C1CSC(c2ccc([N+](=O)[O-])cc2)N1c1ccc(-n2c(-c3ccccc3)nc3ccccc3c2=O)cc1 (stereo not given) | -10.2% (inactive) |
| CC(C)c1ccccc1O | 30.7% (inactive) |
| COc1ccc(NC(=S)N/N=C(\C)c2ccccn2)cc1 | 91.8% (active) |
| COc1ccc(-[n+]2nc(S(=O)(=O)O)c(/C=C/c3ccc(N(C)C)cc3)cc2C#N)cc1 | -9.05% (inactive) |
| Cn1c(=O)c(C(=O)Nc2nc(C34CC5CC(CC(C5)C3)C4)cs2)c(O)c2ccccc21 | -28.6% (inactive) |
| O=C(COc1ccc(Cl)cc1)Nc1cc(Cl)c(Cl)cc1Cl | -7.2% (inactive) |
| CC(O)c1cccc(NC(=O)NC2CCCCC2)c1 (stereo not given) | 28.1% (inactive) |
| Cc1cc(C)c2nccc(NCCCN(C)C)c2c1[N+](=O)[O-] | 5% (inactive) |
| CNC(=O)Nc1c(C)cccc1C | 6.1% (inactive) |
| Clc1cc2cc3cccc[n+]3cc2cc1Cl | 16.1% (inactive) |
| CCOC(=O)CN(Cn1cncn1)Cn1cncn1 | 5.55% (inactive) |
| CC(C)(O)CCNc1ncnc2c1ncn2C1OC(CO)C(O)C1O (stereo not given) | -1.75% (inactive) |
| Clc1ccc(/C=C/c2nc(Cl)c(-c3ccc(Cl)cc3)c(Cl)n2)cc1 | -18.8% (inactive) |
| N#CC(c1ccccc1)c1ccc2ccccc2n1 (stereo not given) | 7.4% (inactive) |

| SMILES | growth inhibition |
| --- | --- |
| O=C(O)CCNCCC(=O)O | -6.75% (inactive) |
| O=C(O)/C(=C/c1cccs1)c1ccc(F)cc1 | 12.2% (inactive) |
| COc1cc(C(=O)NNC(=O)c2ccc(Cl)c(Cl)c2)cc(OC)c1OC | 33.9% (inactive) |
| COC(=O)C(CCCCCCCC(C(=O)OC)c1nc2n(c1O)C(=N)N=N2)c1nc2n(c1O)C(=N)N=N2 (stereo not given) | -3.75% (inactive) |
| CC(C)(C)C1C=C(Sc2ccccc2)C(=O)O1 (stereo not given) | 7.3% (inactive) |
| COc1ccc(/C(C)=C\C(=O)O)c(O)c1OC | 6.85% (inactive) |
| O=C1CSC(c2cccc([N+](=O)[O-])c2)N1c1nncs1 (stereo not given) | 11.7% (inactive) |
| CCC1(C=O)C(=O)NC(=O)N1C (stereo not given) | 1.05% (inactive) |
| O=C(C[n+]1ccccc1)c1ccc(O)c(I)c1 | 7.65% (inactive) |
| O=C1C2C3ON(c4ccccc43)C2C(=O)N1c1ccccc1 (stereo not given) | 21% (inactive) |
| CCCCCN=C(N)C(N)=NCCCCC | 8% (inactive) |
| CC1=CC(C)C(C(=O)OCC(C)C)C(C(=O)OCC(C)C)C1 (stereo not given) | -6% (inactive) |
| CCCOC(=O)N(C)c1ccccc1 | -10.3% (inactive) |
| N#CC1CC2CC1C1OC21 (stereo not given) | -10.3% (inactive) |
| C/C=C/C=C/C(=O)OCCCC | -0.65% (inactive) |
| Cc1c(OCCCOc2ccc3c(=O)cc(-c4ccccc4)oc3c2C)ccc2c(=O)cc(-c3ccccc3)oc12 | -18.1% (inactive) |
| O=c1[nH]c2ccc([N+](=O)[O-])cc2nc1/C(=N/Nc1ccccc1)C(O)c1ccco1 (stereo not given) | -9.1% (inactive) |
| COc1cccc(C)c1O | -7.35% (inactive) |
| CC(NC(C#N)CC12CC3CC(CC(C3)C1)C2)c1ccccc1 (stereo not given) | -11.4% (inactive) |
| CCOC(=O)/C(SC#N)=C(/N)N1CCCC1 | -43.8% (inactive) |

Assay: NCI Yeast Anticancer Drug Screen. Data for the sgs1 mgt1 strain (AID 161);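 also: 0% = growth of cultures given vehicle only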
Conditions: S. cerevisiae sgs1 mgt1 strain, hits give high values; at 50.0 µM unless noted
Outline: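 Growth of a repair-deficient yeast mutant was monitored after compound treatment and expressed as inhibition relative to vehicle-treated cultures.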

| SMILES | growth inhibition |
| --- | --- |
| O=C1C(CN2CCCC2)CCCC1CN1CCCC1 (stereo not given) | -40.1% (inactive) |
| CC(C)(O)CCO | -17.4% (inactive) |
| CC(C)CCC[C@@H](C)C1CCC2[C@@H]3CCC4C[C@@H](CCC=C(c5cc(Cl)c(O)c(C(=O)O)c5)c5cc(Cl)c(O)c(C(=O)O)c5)CC[C@]4(C)C3CC[C@@]21C (stereo not given in full) | -14.7% (inactive) |
| CN1C(=O)C(c2c[nH]c3ccccc23)N(C)C(=O)C1c1c[nH]c2ccccc12 (stereo not given) | -79.5% (inactive) |
| Cc1c2c(c(O)c3sccc13)C(C)(C)OC2=O | -9.6% (inactive) |
| Cc1cc(C)c(S(=O)(=O)Oc2ccccc2)c(C)c1 | -8.5% (inactive) |
| O=C1CSC(c2ccc([N+](=O)[O-])cc2)N1c1ccc(-n2c(-c3ccccc3)nc3ccccc3c2=O)cc1 (stereo not given) | 15.2% (inactive) |
| CC(C)c1ccccc1O | 9.95% (inactive) |
| COc1ccc(NC(=S)N/N=C(\C)c2ccccn2)cc1 | 94% (active) |
| COc1ccc(-[n+]2nc(S(=O)(=O)O)c(/C=C/c3ccc(N(C)C)cc3)cc2C#N)cc1 | 20.1% (inactive) |
| Cn1c(=O)c(C(=O)Nc2nc(C34CC5CC(CC(C5)C3)C4)cs2)c(O)c2ccccc21 | -5.7% (inactive) |
| O=C(COc1ccc(Cl)cc1)Nc1cc(Cl)c(Cl)cc1Cl | 3.1% (inactive) |
| CC(O)c1cccc(NC(=O)NC2CCCCC2)c1 (stereo not given) | 10.8% (inactive) |
| Cc1cc(C)c2nccc(NCCCN(C)C)c2c1[N+](=O)[O-] | -1.8% (inactive) |
| CNC(=O)Nc1c(C)cccc1C | -0.2% (inactive) |
| Clc1cc2cc3cccc[n+]3cc2cc1Cl | 26.2% (inactive) |
| CCOC(=O)CN(Cn1cncn1)Cn1cncn1 | 22.2% (inactive) |
| CC(C)(O)CCNc1ncnc2c1ncn2C1OC(CO)C(O)C1O (stereo not given) | 9.7% (inactive) |
| Clc1ccc(/C=C/c2nc(Cl)c(-c3ccc(Cl)cc3)c(Cl)n2)cc1 | -3.1% (inactive) |
| N#CC(c1ccccc1)c1ccc2ccccc2n1 (stereo not given) | 10.8% (inactive) |

| SMILES | growth inhibition |
| --- | --- |
| O=C(O)CCNCCC(=O)O | 3.6% (inactive) |
| O=C(O)/C(=C/c1cccs1)c1ccc(F)cc1 | 15% (inactive) |
| COc1cc(C(=O)NNC(=O)c2ccc(Cl)c(Cl)c2)cc(OC)c1OC | 20.5% (inactive) |
| COC(=O)C(CCCCCCCC(C(=O)OC)c1nc2n(c1O)C(=N)N=N2)c1nc2n(c1O)C(=N)N=N2 (stereo not given) | -7.95% (inactive) |
| CC(C)(C)C1C=C(Sc2ccccc2)C(=O)O1 (stereo not given) | 6.25% (inactive) |
| COc1ccc(/C(C)=C\C(=O)O)c(O)c1OC | -4.65% (inactive) |
| O=C1CSC(c2cccc([N+](=O)[O-])c2)N1c1nncs1 (stereo not given) | 6.8% (inactive) |
| CCC1(C=O)C(=O)NC(=O)N1C (stereo not given) | 2% (inactive) |
| O=C(C[n+]1ccccc1)c1ccc(O)c(I)c1 | 21.9% (inactive) |
| O=C1C2C3ON(c4ccccc43)C2C(=O)N1c1ccccc1 (stereo not given) | 15.4% (inactive) |
| CCCCCN=C(N)C(N)=NCCCCC | 24.7% (inactive) |
| CC1=CC(C)C(C(=O)OCC(C)C)C(C(=O)OCC(C)C)C1 (stereo not given) | -5.1% (inactive) |
| CCCOC(=O)N(C)c1ccccc1 | 2.95% (inactive) |
| N#CC1CC2CC1C1OC21 (stereo not given) | -14.1% (inactive) |
| C/C=C/C=C/C(=O)OCCCC | -8.55% (inactive) |
| Cc1c(OCCCOc2ccc3c(=O)cc(-c4ccccc4)oc3c2C)ccc2c(=O)cc(-c3ccccc3)oc12 | -13.7% (inactive) |
| O=c1[nH]c2ccc([N+](=O)[O-])cc2nc1/C(=N/Nc1ccccc1)C(O)c1ccco1 (stereo not given) | -12.8% (inactive) |
| COc1cccc(C)c1O | -7.8% (inactive) |
| CC(NC(C#N)CC12CC3CC(CC(C3)C1)C2)c1ccccc1 (stereo not given) | -11.6% (inactive) |
| CCOC(=O)/C(SC#N)=C(/N)N1CCCC1 | -4% (inactive) |
